Test results from PubChem BioAssay (Tox21).
Results filed as inconclusive are left out. Active and inactive are the calls of the source. Unless noted, calls follow the shape of the full dose curve.

Assays:
[1] = Nuclear factor erythroid 2-related factor 2/antioxidant responsive element (Nrf2/ARE) small molecule agonists: qHTS cell viability counter screen in human keratinocytes (AID 1919968; active = well fitted curve in the direction sought with a large enough effect in the repeat runs; an effect the other way counts as inactive or inconclusive; also: nearly all actives have a fitted effect of over 55% in size)
How it was run: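 CellTiter-Fluor fluorescence, read 1 h after reagent, gave viability in the same wells as the ARE-luciferase assay. KeratinoSens cells (1,500/well) had 23 h compound exposure at 37 C/5% CO2 following 5 h plating.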

[2] = Nuclear factor erythroid 2-related factor 2/antioxidant responsive element (Nrf2/ARE) small molecule agonists: luciferase reporter gene qHTS assay in human keratinocytes (AID 1919969); also: nearly all actives have a fitted effect of over 35% in size
[3] = biological target: Gonadotropin-releasing hormone receptor (Homo sapiens) (UniProt P30968); assay: Human gonadotropin-releasing hormone receptor (GnRHR) small molecule agonists, calcium flux assay in GnRHR-HEK293 cells (AID 1920063); also: nearly all actives have a fitted effect of over 35% in size
Sequence of Gonadotropin-releasing hormone receptor (Homo sapiens) (P30968 whole entry, looked up): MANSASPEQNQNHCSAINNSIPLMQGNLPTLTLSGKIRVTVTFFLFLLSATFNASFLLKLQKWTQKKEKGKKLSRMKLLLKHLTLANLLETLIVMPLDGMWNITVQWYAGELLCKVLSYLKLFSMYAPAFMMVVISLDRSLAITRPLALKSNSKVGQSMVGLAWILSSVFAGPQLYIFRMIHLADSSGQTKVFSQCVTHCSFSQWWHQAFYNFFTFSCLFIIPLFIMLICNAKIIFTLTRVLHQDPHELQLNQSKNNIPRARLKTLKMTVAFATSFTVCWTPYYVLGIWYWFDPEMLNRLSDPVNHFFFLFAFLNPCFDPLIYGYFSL
How it was run: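 Agonist mode: compounds at 15 concentrations, in triplicate, went onto calcium dye-loaded GnRHR-HEK293 cells. Intracellular calcium was then followed as 480/540 nm fluorescence at 1 s intervals over 3 min.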

[4] = biological target: KiSS-1 receptor (Homo sapiens) (UniProt Q969F8); assay: Human kisspeptin (KISS1R) small molecule agonists, calcium flux assay in KISS1R-HEK293 cells (AID 1920064; active = well fitted curve in the direction sought with a large enough effect in the repeat runs; an effect the other way counts as inactive or inconclusive)
Sequence of KiSS-1 receptor (Homo sapiens) (Q969F8 whole entry, looked up): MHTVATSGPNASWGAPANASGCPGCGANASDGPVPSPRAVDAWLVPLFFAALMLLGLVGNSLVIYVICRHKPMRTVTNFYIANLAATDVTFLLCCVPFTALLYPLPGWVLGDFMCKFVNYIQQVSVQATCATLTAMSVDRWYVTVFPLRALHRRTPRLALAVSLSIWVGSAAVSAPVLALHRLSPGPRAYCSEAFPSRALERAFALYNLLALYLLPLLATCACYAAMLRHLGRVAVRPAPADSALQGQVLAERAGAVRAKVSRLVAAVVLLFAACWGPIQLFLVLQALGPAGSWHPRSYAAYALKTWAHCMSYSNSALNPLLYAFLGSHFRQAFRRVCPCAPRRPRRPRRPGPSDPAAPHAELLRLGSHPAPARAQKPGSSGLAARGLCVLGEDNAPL
How it was run: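 Agonist mode: intracellular calcium rise tracked at 1 s intervals over 3 min (480/540 nm) immediately after compound addition to dye-loaded KISS1R-HEK293 stable cells. Each compound tested at 15 concentrations in triplicate.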

[5] = G protein-coupled receptor (GPCR) small molecule agonists, calcium flux assay: HEK293 wild type cell line counter screen (AID 1920065)
How it was run: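 Calcium flux counter screen: compound added in agonist mode at 15 concentrations in triplicate to dye-loaded parental HEK293 cells. Fluorescence (480/540) read kinetically for 3 min; ATP served as positive control.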

[6] = p53 small molecule agonists, cell-based qHTS assay with human liver microsomes (AID 1963577)
How it was run: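 Fluorescence of the beta-lactamase reporter in p53RE-bla cells, detected with LiveBLAzer substrate (2 h, room temperature, dark), served as the read-out after 16 h compound exposure at 37 C with human liver microsomes and NADPH, each 0.5 mg/mL final.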

[7] = p53 small molecule agonists, cell-based qHTS assay with rat liver microsomes (AID 1963578)
How it was run: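 Cells carrying a p53 response element–beta-lactamase reporter were plated and rested 5 h, then dosed with compound in DMSO plus rat liver microsomes and NADPH, each at 0.5 mg/mL final. After 16 h at 37 C, LiveBLAzer substrate was added for 2 h.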

[8] = p53 small molecule agonists, cell-based qHTS assay with human liver microsomes: qHTS cell viability counter screen (AID 1963579); also: nearly all actives have a fitted effect of over 45% in size
How it was run: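 Cytotoxicity counter screen: p53RE-bla, 4,000 cells/well; 5 h settle, 37 C/5% CO2; cpd + HLM 0.5 mg/mL + NADPH 0.5 mg/mL (final); 16 h, 37 C; CellTiter-Glo, 30 min RT, luminescence.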

[9] = p53 small molecule agonists, cell-based qHTS assay with rat liver microsomes: qHTS cell viability counter screen (AID 1963580); also: nearly all actives have a fitted effect of over 45% in size
How it was run: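 After the beta-lactamase ratio was read, CellTiter-Glo was added to the same wells and luminescence measured at 30 min; cells had been treated 16 h at 37 C with compounds, rat liver microsomes and NADPH (0.5 mg/mL final each).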

[10] = p53 small molecule agonists, cell-based qHTS assay: qHTS cell viability counter screen (AID 1963581); also: nearly all actives have a fitted effect of over 45% in size
How it was run: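 Counter screen read by CellTiter-Glo luminescence (ATP content, 30 min at room temperature), run in the same wells as the beta-lactamase reporter read. HCT-116 p53RE-bla cells saw compounds for 16 h at 37 C.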

[11] = p53 small molecule agonists, cell-based qHTS assay (AID 1963582; active = well fitted activation curve with a large enough effect in the signal ratio in the repeat runs, not every such curve was filed as active; the % refers to the signal ratio)
How it was run: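 Read-out is beta-lactamase FRET fluorescence after 2 h at room temperature with LiveBLAzer B/G substrate. p53 response element-bla cells were treated 16 h at 37 C with compounds in DMSO, added 5 h after seeding.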

[12] = biological target: 5-hydroxytryptamine receptor 2A (Homo sapiens) (UniProt P28223); assay: 5-hydroxytryptamine receptor 2A (HTR2A) small molecule antagonists, cell-based qHTS assay (AID 1963586); also: nearly all actives have a fitted effect of over 45% in size
Sequence of 5-hydroxytryptamine receptor 2A (Homo sapiens) (P28223 whole entry, looked up): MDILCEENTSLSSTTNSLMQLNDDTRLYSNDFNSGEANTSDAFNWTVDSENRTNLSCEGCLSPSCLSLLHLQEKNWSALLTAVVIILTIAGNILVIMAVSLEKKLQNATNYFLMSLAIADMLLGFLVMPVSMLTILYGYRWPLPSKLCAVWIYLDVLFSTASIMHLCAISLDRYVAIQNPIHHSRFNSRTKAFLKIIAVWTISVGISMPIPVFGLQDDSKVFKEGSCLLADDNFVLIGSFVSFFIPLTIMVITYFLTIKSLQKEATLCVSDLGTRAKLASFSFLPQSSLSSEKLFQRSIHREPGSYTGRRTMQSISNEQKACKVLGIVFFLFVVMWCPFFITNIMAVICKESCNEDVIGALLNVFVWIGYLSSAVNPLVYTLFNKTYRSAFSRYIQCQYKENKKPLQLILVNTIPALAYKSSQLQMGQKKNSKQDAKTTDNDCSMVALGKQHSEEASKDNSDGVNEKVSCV
How it was run: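 CHO cells stably expressing human HTR2A were plated for 18 h at 37 C, then loaded with calcium dye for 1 h. Compounds were preincubated 5 min at room temperature before DOI (4 nM solution) was added. Kinetic fluorescence was read for 3 min.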

[13] = biological target: 5-hydroxytryptamine receptor 2A (Homo sapiens) (UniProt P28223); assay: 5-hydroxytryptamine receptor 2A (HTR2A) small molecule agonists, cell-based qHTS assay (AID 1963587); also: nearly all actives have a fitted effect of over 30% in size
How it was run: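 CHO cells stably expressing human HTR2A, plated 18 h, loaded with calcium dye 1 h at 37 C. Agonist mode: compounds added and intracellular calcium fluorescence recorded kinetically for 2 min at 1 sec intervals.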

[14] = biological target: Muscarinic acetylcholine receptor M1 (Homo sapiens) (UniProt P11229); assay: Cholinergic receptor muscarinic 1 (CHRM1) small molecule antagonists, cell-based qHTS assay (AID 1963588); also: nearly all actives have a fitted effect of over 40% in size
Sequence of Muscarinic acetylcholine receptor M1 (Homo sapiens) (P11229 whole entry, looked up): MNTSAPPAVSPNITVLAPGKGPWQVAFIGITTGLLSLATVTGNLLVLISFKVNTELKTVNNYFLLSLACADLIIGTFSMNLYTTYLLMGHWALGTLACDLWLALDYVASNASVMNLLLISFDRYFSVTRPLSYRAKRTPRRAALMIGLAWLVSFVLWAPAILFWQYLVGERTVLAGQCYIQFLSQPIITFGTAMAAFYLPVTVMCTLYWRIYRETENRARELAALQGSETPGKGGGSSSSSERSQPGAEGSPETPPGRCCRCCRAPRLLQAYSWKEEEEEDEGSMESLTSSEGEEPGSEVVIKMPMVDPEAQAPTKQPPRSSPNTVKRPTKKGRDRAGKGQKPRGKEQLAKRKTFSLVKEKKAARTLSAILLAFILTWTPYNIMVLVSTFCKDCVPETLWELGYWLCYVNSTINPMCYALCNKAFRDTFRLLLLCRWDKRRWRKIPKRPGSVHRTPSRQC
How it was run: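 Compounds were tested at 15 concentrations in three independent runs. Dye-loaded CHRM1-CHO cells were exposed 5 min at room temperature before stimulation by acetylcholine added at 50nM. Intracellular calcium was read kinetically on FDSS for 3 min.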

[15] = biological target: Muscarinic acetylcholine receptor M1 (Homo sapiens) (UniProt P11229); assay: Cholinergic receptor muscarinic 1 (CHRM1) small molecule agonists, cell-based qHTS assay (AID 1963589); also: nearly all actives have a fitted effect of over 35% in size
How it was run: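 Agonist-mode calcium-flux screen: compounds at 15 concentrations, three independent runs, were pin-transferred onto dye-loaded human CHRM1-CHO cells. Fluorescence was then recorded kinetically every second over minutes.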

[16] = cAMP Responsive Elements (CRE) small molecule agonists, cell-based qHTS assay (AID 1963590); also: potency is read from the fitted curve at half-maximal effect
How it was run: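 Agonist mode: compound added to CRE-bla HEK 293T cells (2,000/well, 18 h after plating) for 3 h at 37 C/5% CO2. Reporter activity detected via FRET beta-lactamase substrate, 2 h room-temperature loading.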

[17] = cAMP Responsive Elements (CRE) small molecule antagonists, cell-based qHTS assay (AID 1963591; active = well fitted inhibition curve with a large enough effect in the signal ratio in the repeat runs, not every such curve was filed as active; the % refers to the signal ratio)
How it was run: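 Antagonist mode: compounds are added alongside the adenylyl cyclase activator NKH477 (0.25 uM final) to CRE-bla HEK293T cells for 3 h. LiveBLAzer FRET substrate, 2 h at room temperature, reports bla expression.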

[18] = biological target: Beta-2 adrenergic receptor (Homo sapiens) (UniProt P07550); assay: Adrenergic beta2 receptor (ADRB2) small molecule antagonists, cell-based qHTS assay (AID 1963592); also: series mostly up to about 92 µM; nearly all actives have a fitted effect of over 50% in size
Sequence of Beta-2 adrenergic receptor (Homo sapiens) (P07550 whole entry, looked up): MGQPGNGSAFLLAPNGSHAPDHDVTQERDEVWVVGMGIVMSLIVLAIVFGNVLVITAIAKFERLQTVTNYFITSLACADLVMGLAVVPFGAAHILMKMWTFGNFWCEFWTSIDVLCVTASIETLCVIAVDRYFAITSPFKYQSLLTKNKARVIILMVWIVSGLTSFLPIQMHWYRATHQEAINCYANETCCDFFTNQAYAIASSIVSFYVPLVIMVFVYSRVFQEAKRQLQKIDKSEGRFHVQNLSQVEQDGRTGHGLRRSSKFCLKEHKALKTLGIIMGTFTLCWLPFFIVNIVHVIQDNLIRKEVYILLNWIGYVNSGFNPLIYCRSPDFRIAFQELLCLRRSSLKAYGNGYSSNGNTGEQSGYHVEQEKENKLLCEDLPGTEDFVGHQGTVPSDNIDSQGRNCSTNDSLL
How it was run: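 Assay format: CHO-ADRB2 cells, 18-20hr seeding at 37C/5% CO2, then compound plus 1nM isoproterenol agonist mix for 0.5hr RT. Homogeneous time-resolved fluorescence cAMP detection after 1hr, expressed as 665/615 nm ratio.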

[19] = biological target: D(2) dopamine receptor (Homo sapiens) (UniProt P14416); assay: Dopamine D2 receptor (DRD2) small molecule agonists, cell-based qHTS assay (AID 1963594); also: nearly all actives have a fitted effect of over 35% in size
Sequence of D(2) dopamine receptor (Homo sapiens) (P14416 whole entry, looked up): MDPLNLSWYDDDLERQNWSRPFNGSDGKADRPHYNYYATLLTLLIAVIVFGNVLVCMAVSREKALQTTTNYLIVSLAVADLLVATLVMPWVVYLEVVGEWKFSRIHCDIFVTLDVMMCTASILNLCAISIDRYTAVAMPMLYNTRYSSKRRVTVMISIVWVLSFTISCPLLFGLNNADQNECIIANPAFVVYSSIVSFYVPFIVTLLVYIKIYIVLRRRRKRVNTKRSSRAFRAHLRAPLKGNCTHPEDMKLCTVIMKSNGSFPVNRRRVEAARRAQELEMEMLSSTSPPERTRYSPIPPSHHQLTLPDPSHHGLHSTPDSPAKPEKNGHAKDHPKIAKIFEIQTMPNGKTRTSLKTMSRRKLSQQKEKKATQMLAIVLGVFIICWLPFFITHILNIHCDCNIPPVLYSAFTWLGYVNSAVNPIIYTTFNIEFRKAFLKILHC
How it was run: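 HEK293 cells stably expressing human DRD2, pre-treated with PDE inhibitor Ro20-1724 (0.1 mM final) and compound 10 min at room temperature, then stimulated with NKH477 (200nM […]) for 30 min. cAMP read by HTRF (665/620 nm).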

[20] = biological target: D(2) dopamine receptor (Homo sapiens) (UniProt P14416); assay: Dopamine D2 receptor (DRD2) small molecule antagonists, cell-based qHTS assay (AID 1963595; active = well fitted inhibition curve with a large enough effect in the signal ratio in the repeat runs, with a control signal flat; the % refers to the signal ratio; also: potency is read from the fitted curve at half-maximal effect)
How it was run: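 HTRF cAMP read-out at 665 and 620 nm emission (340 nm excitation). Antagonist mode: compounds were tested against 12 nM quinpirole in DRD2-HEK293 cells, with 200 nM NKH477 raising cAMP and 0.1 mM Ro20-1724 blocking its breakdown.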

Measured: Potency

O=C1OCCO1
inactive: all assays above

CC1C(C)(C)C2=C(C(=O)CCC2)C1(C)C (stereo not drawn)
not listed: [19]
inactive: all other assays above

NCCNCCO
inactive: all assays above

CCCCCC(CC)OC(=O)CCCOc1ccc(Cl)cc1Cl (stereo not drawn)
inactive: all assays above

Cc1cncc(C)c1
inactive: all assays above

Nc1ncnc2c1ncn2[C@@H]1O[C@H](COP(=O)(O)O)[C@@H](O)[C@H]1O
active: [16] 11.9 µM | [20] 944 nM
not listed: [19]
inactive: all other assays above
